Here are results for six compounds from ChEMBL document CHEMBL3988442, “University of Dundee, Small-Polar-MMV Screening Library” (2021).

For some of these results: Results with a measured potency or affinity are listed apart.

Parameters in all cases: scale not given: direction of the effect not stated beside the values
Assay [1] addresses Protein translocase subunit SecA (Escherichia coli (strain K12)) (UniProt P10408). As to the kind of experiment: Assay to Identify E. coli SecA ATPase Inhibitors. The assay is classed as functional. As to conditions: 30 µM.
Assay [2] addresses T1, Ubiquitin-activating enzyme e1, putative (Leishmania donovani (strain BPK282A1)) (UniProt E9BSI1).
T1 sequence (whole entry): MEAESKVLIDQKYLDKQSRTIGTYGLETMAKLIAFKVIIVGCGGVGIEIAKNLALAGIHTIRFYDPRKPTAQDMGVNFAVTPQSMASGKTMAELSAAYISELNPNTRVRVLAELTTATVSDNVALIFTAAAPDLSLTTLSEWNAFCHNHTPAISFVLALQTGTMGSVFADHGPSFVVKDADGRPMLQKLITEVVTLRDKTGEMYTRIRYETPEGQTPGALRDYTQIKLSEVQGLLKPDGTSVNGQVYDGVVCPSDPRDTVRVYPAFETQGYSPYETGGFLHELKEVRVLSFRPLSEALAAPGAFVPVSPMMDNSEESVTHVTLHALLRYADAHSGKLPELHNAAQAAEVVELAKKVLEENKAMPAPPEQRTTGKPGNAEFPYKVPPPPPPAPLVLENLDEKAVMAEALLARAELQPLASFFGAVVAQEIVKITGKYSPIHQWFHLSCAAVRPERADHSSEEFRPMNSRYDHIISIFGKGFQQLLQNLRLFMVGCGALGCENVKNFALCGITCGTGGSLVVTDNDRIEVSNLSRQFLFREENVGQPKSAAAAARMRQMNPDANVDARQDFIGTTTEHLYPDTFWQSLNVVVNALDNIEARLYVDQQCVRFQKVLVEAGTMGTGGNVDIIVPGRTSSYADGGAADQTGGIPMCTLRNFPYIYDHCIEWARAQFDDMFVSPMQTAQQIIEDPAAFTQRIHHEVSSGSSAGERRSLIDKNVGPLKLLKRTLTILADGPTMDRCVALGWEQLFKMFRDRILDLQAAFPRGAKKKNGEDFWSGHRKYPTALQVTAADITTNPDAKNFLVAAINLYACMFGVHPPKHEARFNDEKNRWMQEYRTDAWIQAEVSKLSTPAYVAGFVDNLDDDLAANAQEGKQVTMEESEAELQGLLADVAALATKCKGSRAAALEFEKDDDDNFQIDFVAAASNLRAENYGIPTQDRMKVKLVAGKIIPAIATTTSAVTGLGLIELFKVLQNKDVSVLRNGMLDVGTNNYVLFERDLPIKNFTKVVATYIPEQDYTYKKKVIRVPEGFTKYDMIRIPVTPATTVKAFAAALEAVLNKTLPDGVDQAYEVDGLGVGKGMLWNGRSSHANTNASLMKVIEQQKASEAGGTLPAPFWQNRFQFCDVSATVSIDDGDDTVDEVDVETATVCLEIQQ
As to the kind of experiment: Leishmania donovani Ubiquitin Activating Enzyme (LdE1). It is filed as functional. As to conditions: 30 µM.

Assay [3] concerns the target T2, Aspartate--tRNA(Asp/Asn) ligase (Mycobacterium tuberculosis (strain ATCC 25618 / H37Rv)) (UniProt P9WFW3). Note: in the data most compounds retested in dose-response had high values.
T2 sequence (whole entry): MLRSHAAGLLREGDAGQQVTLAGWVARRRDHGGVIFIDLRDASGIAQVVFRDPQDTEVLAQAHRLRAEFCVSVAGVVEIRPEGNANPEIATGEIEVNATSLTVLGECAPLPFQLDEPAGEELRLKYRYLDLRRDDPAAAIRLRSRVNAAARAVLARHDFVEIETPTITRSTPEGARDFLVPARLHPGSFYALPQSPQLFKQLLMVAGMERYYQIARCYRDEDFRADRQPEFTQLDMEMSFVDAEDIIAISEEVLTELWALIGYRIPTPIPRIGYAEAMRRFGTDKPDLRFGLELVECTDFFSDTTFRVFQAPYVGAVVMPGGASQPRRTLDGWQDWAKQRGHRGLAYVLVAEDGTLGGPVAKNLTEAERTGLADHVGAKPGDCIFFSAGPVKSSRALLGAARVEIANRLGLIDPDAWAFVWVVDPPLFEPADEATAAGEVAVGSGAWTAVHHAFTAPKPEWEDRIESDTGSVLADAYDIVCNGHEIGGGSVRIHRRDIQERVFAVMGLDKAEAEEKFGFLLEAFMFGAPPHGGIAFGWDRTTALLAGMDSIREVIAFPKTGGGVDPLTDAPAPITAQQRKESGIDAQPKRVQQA
The assay can be described thus: Assay for Asp RNA synthetase-1 from Mycobacterium tuberculosis. It is filed as functional. As to conditions: 30 µM.

Assay [4] addresses Sialic acid-binding Ig-like lectin 9 (Homo sapiens) (UniProt Q9Y336). As to the kind of experiment: Hs-Siglec9 ALPHAscreen SOP 20170721. As to conditions: 10 µM. In general terms: Bead proximity is the source of the signal in Alpha formats.
Assay [5] concerns Trypanosoma cruzi. As to the kind of experiment: Trypanosoma cruzi phosphomannomutase and mannose-1-phosphate guanylyltransferase assay. The assay is classed as functional. As to conditions: 10 µM.
The target in assay [6] is T3, Arginase-2, mitochondrial (Homo sapiens) (UniProt P78540).
T3 sequence (whole entry): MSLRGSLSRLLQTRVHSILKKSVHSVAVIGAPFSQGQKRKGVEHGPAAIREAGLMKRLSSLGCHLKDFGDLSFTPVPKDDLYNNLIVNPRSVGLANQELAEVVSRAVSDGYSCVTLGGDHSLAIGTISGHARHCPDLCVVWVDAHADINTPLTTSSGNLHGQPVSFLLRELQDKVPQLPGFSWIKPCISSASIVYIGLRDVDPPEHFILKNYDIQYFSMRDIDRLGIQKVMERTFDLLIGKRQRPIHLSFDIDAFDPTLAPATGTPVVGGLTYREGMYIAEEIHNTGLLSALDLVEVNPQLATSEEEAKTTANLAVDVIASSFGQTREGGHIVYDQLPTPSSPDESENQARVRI
The assay can be described thus: in vitro enzyme assay to detect the production of urea directly proportional to the activity of Arginase II. Note: in the data most compounds retested in dose-response had high values. It is filed as functional. The note with it: 33.3 µM.

Assay [7] has as its target T4, Proteasome subunit beta (Trypanosoma cruzi) (UniProt O96673).
T4 sequence (whole entry): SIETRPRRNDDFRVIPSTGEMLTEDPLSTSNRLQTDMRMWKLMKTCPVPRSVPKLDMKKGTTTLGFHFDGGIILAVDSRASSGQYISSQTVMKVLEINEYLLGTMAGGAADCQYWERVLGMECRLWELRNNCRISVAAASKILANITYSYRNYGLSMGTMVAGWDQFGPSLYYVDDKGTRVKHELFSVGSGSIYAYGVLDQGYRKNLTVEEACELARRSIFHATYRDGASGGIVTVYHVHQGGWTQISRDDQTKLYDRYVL
The assay can be described thus: Trypanosoma cruzi proteasome chymotrypsin-like activity (TcProtChymo) assay. Note: in the data most compounds retested in dose-response had high values. It is filed as functional. As to conditions: 9.37 µM.

For assay [8], the species on record is Homo sapiens. As to the kind of experiment: To identify inhibition of the IFN signalling (Jak-Stat) pathway via expression of an eGFP reporter gene under the control of an IFN-stimulated response element (ISRE) containing MxA promoter. It is filed as functional. As to conditions: 30 µM. In general terms: Reporter assays use an easily measured gene product as a stand-in for the process of interest.

Assay [9] has as its target Shiga toxin 2 (Escherichia coli O157:H7) (UniProt P09385+P09386). The assay can be described thus: E. coli 0.157:H7 Shiga Toxin SOP - stx2 screening assay. The assay is classed as functional. The note with it: 30 µM.
For assay [10], the target named is T5, Tyrosyl-tRNA synthetase, putative (Trypanosoma cruzi (strain CL Brener)) (UniProt Q4DSP6).
T5 sequence (whole entry): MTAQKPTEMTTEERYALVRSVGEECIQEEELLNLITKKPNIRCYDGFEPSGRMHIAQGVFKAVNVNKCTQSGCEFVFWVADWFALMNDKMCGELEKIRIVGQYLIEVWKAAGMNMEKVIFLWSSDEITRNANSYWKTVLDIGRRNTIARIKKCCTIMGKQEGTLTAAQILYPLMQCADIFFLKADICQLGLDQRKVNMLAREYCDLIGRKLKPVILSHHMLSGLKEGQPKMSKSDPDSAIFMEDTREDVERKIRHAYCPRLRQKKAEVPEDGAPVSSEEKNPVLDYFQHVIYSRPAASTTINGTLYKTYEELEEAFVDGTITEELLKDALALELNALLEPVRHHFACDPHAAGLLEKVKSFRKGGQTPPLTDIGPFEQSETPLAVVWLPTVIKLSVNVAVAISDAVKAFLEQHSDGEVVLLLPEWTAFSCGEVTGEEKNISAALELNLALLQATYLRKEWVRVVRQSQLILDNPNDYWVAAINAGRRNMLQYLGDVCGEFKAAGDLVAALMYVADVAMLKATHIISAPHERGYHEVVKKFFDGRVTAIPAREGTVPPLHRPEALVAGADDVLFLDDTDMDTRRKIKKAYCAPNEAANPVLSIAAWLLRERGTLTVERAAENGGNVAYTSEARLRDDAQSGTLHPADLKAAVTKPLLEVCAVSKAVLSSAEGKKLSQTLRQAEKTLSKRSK
As to the kind of experiment: Trypanosoma cruzi tyrosyl tRNA synthetase (TcYRS) _High Tyrosine SOP. Note: in the data most compounds retested in dose-response had high values. The assay is classed as functional. The note with it: 30 µM.

For assay [11], the target named is T5, Tyrosyl-tRNA synthetase, putative (Trypanosoma cruzi (strain CL Brener)). As to the kind of experiment: Trypanosoma cruzi tyrosyl tRNA synthetase (TcYRS) SOP. It is filed as functional. The note with it: 30 µM.
In assay [12] the target is Chromo domain-containing protein 1 (Saccharomyces cerevisiae (strain ATCC 204508 / S288c) (Baker's yeast)) (UniProt P32657). The assay can be described thus: ScCHD-1 Enzyme Inhibition Assay. Note: in the data most compounds retested in dose-response had high values. The note with it: 30 µM. It is filed as functional.
Chain of Chromo domain-containing protein 1 (Saccharomyces cerevisiae (strain ATCC 204508 / S288c) (Baker's yeast)) (P32657 whole entry, the tested form may be a part): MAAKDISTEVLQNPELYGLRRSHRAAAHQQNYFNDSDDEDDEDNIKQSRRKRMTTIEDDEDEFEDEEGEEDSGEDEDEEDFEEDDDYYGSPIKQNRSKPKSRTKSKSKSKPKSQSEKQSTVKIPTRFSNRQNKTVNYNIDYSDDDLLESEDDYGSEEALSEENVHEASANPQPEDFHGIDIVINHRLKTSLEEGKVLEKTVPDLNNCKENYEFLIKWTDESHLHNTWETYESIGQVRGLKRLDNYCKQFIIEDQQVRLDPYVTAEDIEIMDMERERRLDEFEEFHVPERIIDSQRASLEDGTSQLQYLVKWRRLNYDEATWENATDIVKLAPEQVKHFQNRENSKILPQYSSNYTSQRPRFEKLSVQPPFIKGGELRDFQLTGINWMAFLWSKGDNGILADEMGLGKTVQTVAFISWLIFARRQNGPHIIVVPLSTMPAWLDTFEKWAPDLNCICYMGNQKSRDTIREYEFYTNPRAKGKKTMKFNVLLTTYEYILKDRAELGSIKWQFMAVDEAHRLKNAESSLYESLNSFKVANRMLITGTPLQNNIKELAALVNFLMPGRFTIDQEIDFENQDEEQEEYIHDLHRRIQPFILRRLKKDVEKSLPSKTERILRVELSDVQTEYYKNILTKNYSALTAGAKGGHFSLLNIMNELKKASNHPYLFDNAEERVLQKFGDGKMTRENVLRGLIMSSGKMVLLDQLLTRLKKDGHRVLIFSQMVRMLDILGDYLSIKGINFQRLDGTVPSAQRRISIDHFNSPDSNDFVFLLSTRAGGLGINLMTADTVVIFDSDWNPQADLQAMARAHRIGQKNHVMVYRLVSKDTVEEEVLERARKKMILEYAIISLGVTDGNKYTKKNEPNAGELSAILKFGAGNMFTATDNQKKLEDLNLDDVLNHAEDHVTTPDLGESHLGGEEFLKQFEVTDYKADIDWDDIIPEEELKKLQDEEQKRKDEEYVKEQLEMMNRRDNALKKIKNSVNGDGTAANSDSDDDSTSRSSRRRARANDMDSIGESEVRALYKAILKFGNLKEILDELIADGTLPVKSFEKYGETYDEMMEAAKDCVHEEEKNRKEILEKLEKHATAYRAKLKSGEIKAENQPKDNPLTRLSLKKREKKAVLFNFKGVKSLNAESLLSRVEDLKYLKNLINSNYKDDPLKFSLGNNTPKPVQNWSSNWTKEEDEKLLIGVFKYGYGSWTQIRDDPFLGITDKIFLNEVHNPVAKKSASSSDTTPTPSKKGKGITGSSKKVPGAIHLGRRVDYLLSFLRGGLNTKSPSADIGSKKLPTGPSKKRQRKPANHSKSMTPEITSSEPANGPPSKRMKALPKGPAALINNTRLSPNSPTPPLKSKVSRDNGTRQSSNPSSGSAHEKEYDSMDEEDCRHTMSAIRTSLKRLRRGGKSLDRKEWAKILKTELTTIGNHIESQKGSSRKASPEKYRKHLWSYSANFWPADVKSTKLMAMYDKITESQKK

Chain of Protein translocase subunit SecA (Escherichia coli (strain K12)) (P10408 whole entry): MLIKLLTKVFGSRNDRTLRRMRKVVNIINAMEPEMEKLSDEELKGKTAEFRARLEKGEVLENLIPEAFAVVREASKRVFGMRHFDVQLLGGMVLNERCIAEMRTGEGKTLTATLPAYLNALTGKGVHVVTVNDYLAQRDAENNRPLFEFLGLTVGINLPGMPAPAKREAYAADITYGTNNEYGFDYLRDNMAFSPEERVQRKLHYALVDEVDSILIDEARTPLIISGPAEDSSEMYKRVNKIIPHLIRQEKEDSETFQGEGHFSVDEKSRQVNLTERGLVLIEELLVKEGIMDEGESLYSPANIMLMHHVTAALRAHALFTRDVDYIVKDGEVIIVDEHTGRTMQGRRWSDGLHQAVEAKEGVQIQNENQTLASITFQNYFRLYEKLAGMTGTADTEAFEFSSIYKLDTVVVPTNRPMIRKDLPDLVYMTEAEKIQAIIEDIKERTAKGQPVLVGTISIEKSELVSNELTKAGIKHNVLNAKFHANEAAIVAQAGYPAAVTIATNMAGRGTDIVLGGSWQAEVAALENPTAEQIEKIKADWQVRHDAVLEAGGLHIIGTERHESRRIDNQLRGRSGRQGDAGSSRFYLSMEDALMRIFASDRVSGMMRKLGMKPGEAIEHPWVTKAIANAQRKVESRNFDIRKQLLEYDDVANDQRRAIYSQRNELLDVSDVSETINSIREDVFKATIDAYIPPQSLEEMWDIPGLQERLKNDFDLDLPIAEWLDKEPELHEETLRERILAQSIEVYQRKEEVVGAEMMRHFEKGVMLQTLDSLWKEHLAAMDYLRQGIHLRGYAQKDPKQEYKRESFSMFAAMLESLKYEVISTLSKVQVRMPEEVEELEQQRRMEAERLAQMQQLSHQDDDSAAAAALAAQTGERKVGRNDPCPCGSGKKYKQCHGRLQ
Chain of Sialic acid-binding Ig-like lectin 9 (Homo sapiens) (Q9Y336 whole entry): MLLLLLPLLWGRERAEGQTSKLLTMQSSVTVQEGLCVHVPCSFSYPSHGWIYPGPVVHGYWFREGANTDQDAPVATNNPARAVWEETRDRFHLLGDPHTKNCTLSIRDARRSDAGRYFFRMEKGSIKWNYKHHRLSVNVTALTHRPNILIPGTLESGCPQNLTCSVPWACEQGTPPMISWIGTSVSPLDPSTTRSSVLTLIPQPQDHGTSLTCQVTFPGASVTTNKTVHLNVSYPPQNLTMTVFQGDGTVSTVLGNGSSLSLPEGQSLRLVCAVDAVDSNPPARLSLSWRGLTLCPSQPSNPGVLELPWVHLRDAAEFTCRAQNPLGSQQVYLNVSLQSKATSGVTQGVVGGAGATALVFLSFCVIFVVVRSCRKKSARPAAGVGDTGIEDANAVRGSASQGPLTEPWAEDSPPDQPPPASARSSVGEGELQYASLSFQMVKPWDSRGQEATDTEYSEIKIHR

On to `Cn1cc(CN2C[C@@H]3[C@@H](C2)OCC(=O)N3Cc2ccncc2)cn1`, for which the Percent Effect in assay [1] is -5.79%; in assay [2], 3.9%; in assay [3] it was 4.5%; in assay [4] it was -1.61%; in [5], 1.07%; in [6], 0.81%. Moreover, the Percent Effect is 15.8% in [7]; 8.18% in [8]; 1.35% in assay [9]; -0.526% in assay [10]; 17.9% in assay [11]; 0.0412% in assay [12].
As to `O=C(Nc1cccnc1)[C@@H]1C[C@H]2OCC[C@H]2N(Cc2ccsc2)C1`, the Percent Effect is -6.23% in assay [1]; 9.09% in [2]; -1.88% in [3]; 6.98% in assay [4]; 0.487% in assay [5]; -0.81% in [6]. Further, the Percent Effect is 13.7% in [7]; 0.767% in assay [8]; -6.35% in [9]; 4.74% in assay [10]; 10.3% in assay [11]; -2.28% in assay [12].
With `CCCc1nc(N2Cc3cnn(Cc4ccc(F)cc4)c3C2)no1`, the Percent Effect in assay [3] is -0.77%.
As for `CCc1nc(CC(=O)N2CCCC2CN2CCCC2)cs1` (stereo unspecified), the Percent Effect is -0.0825% in assay [1]; 0% in assay [2]; -3.69% in [3]; 1.63% in assay [4]; -2.01% in assay [5]; 5.32% in assay [6]. Besides, the Percent Effect in assay [7] was 11.1%; in assay [8] it was -4.98%; in assay [9] it was -5.61%; in assay [10], 2.63%; in assay [11] it was 2.56%; in [12], -5.66%.
Consider `C[C@@H]1C(=O)NC[C@H]2CN(Cc3ccsc3)C[C@H]21`, for which the Percent Effect was -2.31% in assay [1]; 3.9% in assay [2]; -1.43% in assay [3]; 1.3% in [4]; 1.88% in [5]; -0.457% in assay [6]. Besides, the Percent Effect in assay [7] is -4.55%; in assay [8] it was -3.55%; in assay [9], -20.9%; in [10], 6.76%; in [11] it was 10%; in [12] it was -9.75%.
For the compound `NC(=O)CN1CCCN(C(=O)Cc2ccc3c(c2)OCO3)CC1`, the Percent Effect was -0.196% in [1]; 5.33% in [2]; -1.81% in assay [3]; 2.43% in assay [4]; -7.43% in assay [5]; 3.55% in assay [6]. The Percent Effect was 3.48% in [7]; 12% in [8]; -21.4% in assay [9]; 3.68% in assay [10]; 10.3% in assay [11]; -7.19% in assay [12].
